# Source: ChEMBL document CHEMBL1961873, “Compounds: GSK PKIS; Assays: Nanosyn kinase panel” (2012)
# Where “and” joins values, the source holds several entries; their conditions need not be identical. Equal values may be shown once.
# Key:
# [1] = biological target: 5'-AMP-activated protein kinase catalytic subunit alpha-2 (Homo sapiens) (UniProt P54646); settings: at 1 µM
# [2] = biological target: T1, NUAK family SNF1-like kinase 1 (Homo sapiens) (UniProt O60285); settings: at 0.1 µM
# T1 sequence (whole entry): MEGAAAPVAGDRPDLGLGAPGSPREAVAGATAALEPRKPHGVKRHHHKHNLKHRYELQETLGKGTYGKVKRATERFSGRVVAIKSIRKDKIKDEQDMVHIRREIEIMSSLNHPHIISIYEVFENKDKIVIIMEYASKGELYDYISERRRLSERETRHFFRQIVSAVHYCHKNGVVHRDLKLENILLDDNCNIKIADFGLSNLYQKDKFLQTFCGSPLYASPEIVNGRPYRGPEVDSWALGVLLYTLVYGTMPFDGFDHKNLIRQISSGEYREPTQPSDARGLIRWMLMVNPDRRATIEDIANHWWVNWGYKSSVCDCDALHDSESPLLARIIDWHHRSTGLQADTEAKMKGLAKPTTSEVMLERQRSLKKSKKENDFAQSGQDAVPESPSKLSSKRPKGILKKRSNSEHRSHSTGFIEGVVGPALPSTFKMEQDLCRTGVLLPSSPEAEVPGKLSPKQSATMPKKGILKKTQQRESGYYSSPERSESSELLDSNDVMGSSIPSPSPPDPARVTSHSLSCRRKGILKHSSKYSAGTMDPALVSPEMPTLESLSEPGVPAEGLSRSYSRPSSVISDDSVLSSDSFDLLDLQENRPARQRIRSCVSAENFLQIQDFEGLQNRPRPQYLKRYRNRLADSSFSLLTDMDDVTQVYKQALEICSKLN
# [3] = biological target: T1, NUAK family SNF1-like kinase 1 (Homo sapiens); settings: at 1 µM
# [4] = biological target: T2, Serine/threonine-protein kinase BRSK1 (Homo sapiens) (UniProt Q8TDC3); settings: at 0.1 µM
# T2 sequence (whole entry): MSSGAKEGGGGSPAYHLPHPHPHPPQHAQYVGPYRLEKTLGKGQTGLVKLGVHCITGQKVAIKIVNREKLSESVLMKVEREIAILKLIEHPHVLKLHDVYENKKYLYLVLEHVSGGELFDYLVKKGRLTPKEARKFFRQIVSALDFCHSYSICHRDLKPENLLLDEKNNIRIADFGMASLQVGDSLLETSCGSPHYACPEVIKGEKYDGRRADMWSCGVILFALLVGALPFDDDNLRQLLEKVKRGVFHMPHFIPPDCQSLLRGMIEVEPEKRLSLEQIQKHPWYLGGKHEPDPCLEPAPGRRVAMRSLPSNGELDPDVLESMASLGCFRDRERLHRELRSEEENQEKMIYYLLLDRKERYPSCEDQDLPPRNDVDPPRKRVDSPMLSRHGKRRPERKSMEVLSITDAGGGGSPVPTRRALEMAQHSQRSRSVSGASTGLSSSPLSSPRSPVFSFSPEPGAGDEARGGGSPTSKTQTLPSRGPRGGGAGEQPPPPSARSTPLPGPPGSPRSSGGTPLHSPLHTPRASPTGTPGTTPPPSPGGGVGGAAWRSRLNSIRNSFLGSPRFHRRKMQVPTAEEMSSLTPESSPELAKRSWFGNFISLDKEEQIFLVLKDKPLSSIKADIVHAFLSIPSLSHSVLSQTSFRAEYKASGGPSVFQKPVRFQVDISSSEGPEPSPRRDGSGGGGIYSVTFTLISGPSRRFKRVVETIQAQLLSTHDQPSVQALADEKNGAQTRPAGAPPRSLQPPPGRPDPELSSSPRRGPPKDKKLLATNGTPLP
# [5] = biological target: T2, Serine/threonine-protein kinase BRSK1 (Homo sapiens); settings: at 1 µM
# [6] = biological target: T3, Serine/threonine-protein kinase BRSK2 (Homo sapiens) (UniProt Q8IWQ3); settings: at 0.1 µM
# T3 sequence (whole entry): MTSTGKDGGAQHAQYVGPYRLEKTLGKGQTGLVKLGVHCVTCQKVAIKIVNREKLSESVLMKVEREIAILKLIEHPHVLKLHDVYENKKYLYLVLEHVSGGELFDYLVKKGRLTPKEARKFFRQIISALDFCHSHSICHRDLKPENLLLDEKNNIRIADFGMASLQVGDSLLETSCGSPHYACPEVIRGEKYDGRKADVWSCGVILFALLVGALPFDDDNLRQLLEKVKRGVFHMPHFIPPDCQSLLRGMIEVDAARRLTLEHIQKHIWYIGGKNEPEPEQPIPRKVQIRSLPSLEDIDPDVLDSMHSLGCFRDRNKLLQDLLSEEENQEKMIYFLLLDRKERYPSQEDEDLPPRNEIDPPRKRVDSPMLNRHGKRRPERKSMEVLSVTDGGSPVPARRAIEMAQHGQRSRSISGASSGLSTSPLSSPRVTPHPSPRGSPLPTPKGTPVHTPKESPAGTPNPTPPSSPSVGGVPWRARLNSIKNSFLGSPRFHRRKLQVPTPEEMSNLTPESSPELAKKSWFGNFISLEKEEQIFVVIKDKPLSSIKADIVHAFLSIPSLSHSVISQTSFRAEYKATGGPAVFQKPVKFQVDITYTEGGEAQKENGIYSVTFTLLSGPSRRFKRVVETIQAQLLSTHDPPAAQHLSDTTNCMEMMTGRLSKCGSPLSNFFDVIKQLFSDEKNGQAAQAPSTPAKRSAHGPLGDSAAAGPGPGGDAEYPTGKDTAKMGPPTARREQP
# [7] = biological target: T3, Serine/threonine-protein kinase BRSK2 (Homo sapiens); settings: at 1 µM
# [8] = biological target: Calcium/calmodulin-dependent protein kinase type 1D (Homo sapiens) (UniProt Q8IU85); settings: at 0.1 µM
# [9] = biological target: Calcium/calmodulin-dependent protein kinase type 1D (Homo sapiens) (UniProt Q8IU85); settings: at 1 µM
# [10] = biological target: Calcium/calmodulin-dependent protein kinase type II subunit alpha (Homo sapiens) (UniProt Q9UQM7); settings: at 0.1 µM
# [11] = biological target: Calcium/calmodulin-dependent protein kinase type II subunit alpha (Homo sapiens) (UniProt Q9UQM7); settings: at 1 µM
# [12] = biological target: Calcium/calmodulin-dependent protein kinase type II subunit delta (Homo sapiens) (UniProt Q13557); settings: at 0.1 µM
# [13] = biological target: Calcium/calmodulin-dependent protein kinase type II subunit delta (Homo sapiens) (UniProt Q13557); settings: at 1 µM
# [14] = biological target: T4, Calcium/calmodulin-dependent protein kinase type IV (Homo sapiens) (UniProt Q16566); settings: at 0.1 µM
# T4 sequence (whole entry): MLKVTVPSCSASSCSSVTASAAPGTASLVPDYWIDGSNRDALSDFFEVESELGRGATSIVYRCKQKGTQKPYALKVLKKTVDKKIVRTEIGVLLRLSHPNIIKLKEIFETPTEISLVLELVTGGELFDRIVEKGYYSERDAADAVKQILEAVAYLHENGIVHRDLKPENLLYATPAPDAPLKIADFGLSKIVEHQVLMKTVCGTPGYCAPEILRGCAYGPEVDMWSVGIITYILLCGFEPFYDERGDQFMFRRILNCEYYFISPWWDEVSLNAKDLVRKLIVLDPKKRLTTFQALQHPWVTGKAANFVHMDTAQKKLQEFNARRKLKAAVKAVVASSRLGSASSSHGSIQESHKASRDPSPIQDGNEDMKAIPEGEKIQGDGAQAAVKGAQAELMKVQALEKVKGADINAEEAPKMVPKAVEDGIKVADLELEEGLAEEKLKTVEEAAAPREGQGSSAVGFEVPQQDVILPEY
# [15] = biological target: T4, Calcium/calmodulin-dependent protein kinase type IV (Homo sapiens); settings: at 1 µM
# [16] = biological target: T5, Serine/threonine-protein kinase Chk1 (Homo sapiens) (UniProt O14757); settings: at 0.1 µM
# T5 sequence (whole entry): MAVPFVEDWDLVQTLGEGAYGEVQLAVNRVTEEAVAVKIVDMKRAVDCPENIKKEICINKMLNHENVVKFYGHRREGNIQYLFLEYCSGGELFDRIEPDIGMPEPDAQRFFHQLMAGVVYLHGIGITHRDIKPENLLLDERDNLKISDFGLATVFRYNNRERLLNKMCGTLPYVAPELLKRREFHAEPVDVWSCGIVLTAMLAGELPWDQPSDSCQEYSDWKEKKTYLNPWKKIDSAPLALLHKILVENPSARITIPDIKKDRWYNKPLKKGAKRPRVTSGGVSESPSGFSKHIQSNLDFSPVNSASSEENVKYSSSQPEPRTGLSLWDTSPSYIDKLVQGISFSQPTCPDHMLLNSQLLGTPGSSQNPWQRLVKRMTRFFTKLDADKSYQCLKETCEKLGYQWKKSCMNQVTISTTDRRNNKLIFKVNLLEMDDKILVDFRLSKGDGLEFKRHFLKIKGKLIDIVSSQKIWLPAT
# [17] = biological target: T5, Serine/threonine-protein kinase Chk1 (Homo sapiens); settings: at 1 µM
# [18] = biological target: Serine/threonine-protein kinase Chk2 (Homo sapiens) (UniProt O96017); settings: at 0.1 µM
# [19] = biological target: Serine/threonine-protein kinase Chk2 (Homo sapiens) (UniProt O96017); settings: at 1 µM
# [20] = biological target: Death-associated protein kinase 1 (Homo sapiens) (UniProt P53355); settings: at 0.1 µM;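 further: reported figure is the mean inhibition of DAPK1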
# Chain of Death-associated protein kinase 1 (Homo sapiens) (P53355 whole entry, looked up): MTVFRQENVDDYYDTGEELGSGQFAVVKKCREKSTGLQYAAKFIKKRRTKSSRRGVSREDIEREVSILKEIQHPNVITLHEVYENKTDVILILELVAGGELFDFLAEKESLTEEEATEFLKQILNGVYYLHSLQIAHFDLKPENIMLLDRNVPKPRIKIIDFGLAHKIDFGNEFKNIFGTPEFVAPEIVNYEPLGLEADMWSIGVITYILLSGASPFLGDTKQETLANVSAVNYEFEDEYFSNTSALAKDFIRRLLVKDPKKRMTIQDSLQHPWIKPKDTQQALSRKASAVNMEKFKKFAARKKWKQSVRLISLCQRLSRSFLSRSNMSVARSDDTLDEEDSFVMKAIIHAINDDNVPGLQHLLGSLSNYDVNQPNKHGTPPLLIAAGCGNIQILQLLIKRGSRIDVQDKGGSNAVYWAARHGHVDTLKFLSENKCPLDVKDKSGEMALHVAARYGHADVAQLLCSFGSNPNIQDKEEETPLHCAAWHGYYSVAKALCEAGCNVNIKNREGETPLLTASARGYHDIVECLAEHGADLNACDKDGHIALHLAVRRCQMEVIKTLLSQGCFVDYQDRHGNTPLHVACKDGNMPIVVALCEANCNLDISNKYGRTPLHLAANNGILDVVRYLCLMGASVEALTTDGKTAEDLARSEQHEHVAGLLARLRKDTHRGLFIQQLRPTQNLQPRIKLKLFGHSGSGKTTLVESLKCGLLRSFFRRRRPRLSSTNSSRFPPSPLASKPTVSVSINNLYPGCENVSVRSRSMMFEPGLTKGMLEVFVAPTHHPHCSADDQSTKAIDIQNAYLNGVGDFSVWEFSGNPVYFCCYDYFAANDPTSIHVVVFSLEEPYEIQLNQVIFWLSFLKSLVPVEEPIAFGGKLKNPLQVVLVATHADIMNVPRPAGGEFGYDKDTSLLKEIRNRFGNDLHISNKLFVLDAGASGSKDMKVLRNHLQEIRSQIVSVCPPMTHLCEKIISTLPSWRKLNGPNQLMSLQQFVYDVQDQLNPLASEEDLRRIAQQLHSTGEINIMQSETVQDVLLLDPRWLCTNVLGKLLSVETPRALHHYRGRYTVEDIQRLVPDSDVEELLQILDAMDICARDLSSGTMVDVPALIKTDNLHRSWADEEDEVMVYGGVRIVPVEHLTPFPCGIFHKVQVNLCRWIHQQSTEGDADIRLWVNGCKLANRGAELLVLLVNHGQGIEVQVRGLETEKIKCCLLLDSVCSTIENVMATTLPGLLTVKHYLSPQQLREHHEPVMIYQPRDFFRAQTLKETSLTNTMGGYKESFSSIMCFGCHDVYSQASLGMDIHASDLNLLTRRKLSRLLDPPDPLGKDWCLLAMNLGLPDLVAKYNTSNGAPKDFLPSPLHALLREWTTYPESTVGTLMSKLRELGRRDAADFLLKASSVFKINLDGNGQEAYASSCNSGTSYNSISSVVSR
# Chain of Calcium/calmodulin-dependent protein kinase type II subunit alpha (Homo sapiens) (Q9UQM7 whole entry): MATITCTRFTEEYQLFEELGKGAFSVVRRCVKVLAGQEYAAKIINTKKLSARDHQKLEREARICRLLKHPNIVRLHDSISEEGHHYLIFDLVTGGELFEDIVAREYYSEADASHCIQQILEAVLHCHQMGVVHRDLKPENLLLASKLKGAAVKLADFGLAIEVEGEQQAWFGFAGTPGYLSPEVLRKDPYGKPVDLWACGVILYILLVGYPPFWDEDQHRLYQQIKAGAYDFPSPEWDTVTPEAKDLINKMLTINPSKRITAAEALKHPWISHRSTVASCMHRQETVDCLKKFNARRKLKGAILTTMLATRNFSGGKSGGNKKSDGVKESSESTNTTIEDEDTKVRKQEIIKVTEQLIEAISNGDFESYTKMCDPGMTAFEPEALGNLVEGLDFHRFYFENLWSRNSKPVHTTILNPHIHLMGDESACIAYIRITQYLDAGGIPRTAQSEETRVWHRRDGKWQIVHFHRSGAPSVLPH
# Chain of 5'-AMP-activated protein kinase catalytic subunit alpha-2 (Homo sapiens) (P54646 whole entry, looked up): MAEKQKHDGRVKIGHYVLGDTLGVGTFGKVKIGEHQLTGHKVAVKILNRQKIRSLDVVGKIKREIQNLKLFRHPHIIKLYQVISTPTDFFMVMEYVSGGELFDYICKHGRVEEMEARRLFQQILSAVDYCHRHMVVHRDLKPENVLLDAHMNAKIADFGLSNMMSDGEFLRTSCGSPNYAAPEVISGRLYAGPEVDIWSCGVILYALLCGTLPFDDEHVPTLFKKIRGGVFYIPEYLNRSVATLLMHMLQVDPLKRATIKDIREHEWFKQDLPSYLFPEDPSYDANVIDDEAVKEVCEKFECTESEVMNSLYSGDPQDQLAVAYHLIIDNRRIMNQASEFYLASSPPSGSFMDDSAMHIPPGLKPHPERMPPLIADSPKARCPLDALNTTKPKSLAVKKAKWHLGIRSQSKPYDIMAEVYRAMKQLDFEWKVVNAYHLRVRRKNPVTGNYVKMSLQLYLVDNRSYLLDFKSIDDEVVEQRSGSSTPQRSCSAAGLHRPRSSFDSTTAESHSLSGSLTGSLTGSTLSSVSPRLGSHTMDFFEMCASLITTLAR
# Chain of Calcium/calmodulin-dependent protein kinase type II subunit delta (Homo sapiens) (Q13557 whole entry): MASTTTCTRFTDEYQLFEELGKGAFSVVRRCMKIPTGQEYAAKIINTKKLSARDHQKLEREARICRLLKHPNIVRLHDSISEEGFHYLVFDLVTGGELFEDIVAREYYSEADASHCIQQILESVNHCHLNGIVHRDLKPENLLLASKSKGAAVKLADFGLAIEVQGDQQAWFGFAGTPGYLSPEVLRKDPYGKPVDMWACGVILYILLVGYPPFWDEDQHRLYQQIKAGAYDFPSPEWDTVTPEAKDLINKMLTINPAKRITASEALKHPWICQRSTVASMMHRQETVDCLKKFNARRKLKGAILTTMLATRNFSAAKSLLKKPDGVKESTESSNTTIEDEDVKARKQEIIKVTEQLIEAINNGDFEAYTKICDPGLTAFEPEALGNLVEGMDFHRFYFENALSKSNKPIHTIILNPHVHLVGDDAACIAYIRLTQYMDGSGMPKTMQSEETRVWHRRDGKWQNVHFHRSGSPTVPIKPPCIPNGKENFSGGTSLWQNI
# Chain of Calcium/calmodulin-dependent protein kinase type 1D (Homo sapiens) (Q8IU85 whole entry, looked up): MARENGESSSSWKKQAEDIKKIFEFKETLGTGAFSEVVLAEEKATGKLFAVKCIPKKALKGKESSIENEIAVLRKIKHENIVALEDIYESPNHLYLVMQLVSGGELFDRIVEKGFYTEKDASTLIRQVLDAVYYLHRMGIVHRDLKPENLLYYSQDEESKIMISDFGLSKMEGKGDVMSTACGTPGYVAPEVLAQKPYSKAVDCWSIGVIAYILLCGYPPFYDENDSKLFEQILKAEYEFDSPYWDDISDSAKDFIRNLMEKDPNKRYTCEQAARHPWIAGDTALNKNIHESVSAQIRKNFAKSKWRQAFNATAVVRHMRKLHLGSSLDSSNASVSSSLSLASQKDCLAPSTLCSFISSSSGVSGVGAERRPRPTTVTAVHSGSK
# Chain of Serine/threonine-protein kinase Chk2 (Homo sapiens) (O96017 whole entry): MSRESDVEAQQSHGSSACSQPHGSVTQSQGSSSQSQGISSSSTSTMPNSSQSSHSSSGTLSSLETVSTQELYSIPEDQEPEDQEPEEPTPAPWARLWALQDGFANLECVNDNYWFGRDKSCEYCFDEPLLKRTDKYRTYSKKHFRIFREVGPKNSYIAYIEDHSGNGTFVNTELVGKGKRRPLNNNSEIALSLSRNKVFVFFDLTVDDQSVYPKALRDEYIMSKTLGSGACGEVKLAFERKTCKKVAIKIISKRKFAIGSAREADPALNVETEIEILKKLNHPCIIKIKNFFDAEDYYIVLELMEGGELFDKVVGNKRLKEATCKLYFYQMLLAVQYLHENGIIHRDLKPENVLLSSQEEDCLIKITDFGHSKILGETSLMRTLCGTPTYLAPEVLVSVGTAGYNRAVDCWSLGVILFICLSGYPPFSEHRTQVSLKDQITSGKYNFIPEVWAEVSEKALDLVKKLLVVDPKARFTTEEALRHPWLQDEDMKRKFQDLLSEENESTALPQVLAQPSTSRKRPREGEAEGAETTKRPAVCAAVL
SMILES,inhibition [1],inhibition [2],inhibition [3],inhibition [4],inhibition [5],inhibition [6],inhibition [7],inhibition [8],inhibition [9],inhibition [10],inhibition [11],inhibition [12],inhibition [13],inhibition [14],inhibition [15],inhibition [16],inhibition [17],inhibition [18],inhibition [19],inhibition [20]
Cc1cc(O)cc(C)c1/C=C/c1cncc(C(N)=O)c1,3.4%,0.73%,2.46%,3.32%,15%,2.91%,9.42%,4.14%,1.23%,7.97%,2.76%,2.47%,6.44%,0.89%,1.57%,2.8%,0.66%,0.67%,4%,1.68%
COc1cccc(-n2ncc3c(N/N=C/c4ccc(C(=O)NCCN(C)C)cc4)ncnc32)c1,14.5%,43.9%,77.2%,23.5%,67.2%,33.3%,72%,0.97%,5.99%,2.13%,10.4%,8.19%,36.1%,0.48%,1.87%,2.47%,5.69%,0.95%,3.14%,3.46%
Cc1cc(O)cc(C)c1/C=C/c1cncc(C(=O)OC(C)(C)C)c1,4.01%,1.92%,4.1%,0.6%,5.15%,2.26%,3.54%,-0.01%,1.19%,1.37%,3.26%,2.39%,5.41%,0.08%,1.35%,2.4%,3.47%,0.86%,2.31%,1.5%
Nc1ncnc2occ(-c3ccc(NC(=O)Nc4cc(C(F)(F)F)ccc4F)cc3)c12,0.27% and -2.18%,5.01% and 0.14%,6.07% and 1.77%,1.75% and -1.05%,9.34% and -0.75%,2.02% and -1.66%,6.92% and 0.75%,1.85% and -1.45%,4.86% and 2.86%,2.82% and -3.6%,3.84% and -2.75%,3.01% and -3.72%,4.94% and 0.29%,0.92% and -1.47%,6.17% and 0.48%,3.39% and 0.89%,3.36% and 1.22%,0.48% and -3.48%,2.69% and -1.74%,3.18% and 0.64%
N#Cc1cccc(Nc2ncc(-c3ccccc3)o2)c1,1.61%,0.75%,7.37%,-1.88%,1.82%,0.65%,5%,-1.6%,-1.52%,1.87%,1.79%,0.08%,2.56%,-2.03%,-2.55%,0.93%,2.48%,1.04%,2.58%,2.18%
COc1ccccc1-c1cc(/C=C2\C(=O)Nc3ncc(Br)cc32)cc(Br)c1O,7.88%,4.1%,6.09%,4.73%,5.82%,5.97%,4.72%,0.1%,1.73%,4.16%,5.91%,4.86%,7.42%,0.86%,1.67%,2.44%,3.84%,4.82%,6.73%,0.98%
CN1CCC(C(=O)Nc2n[nH]c3nc(-c4ccc(O)cc4)c(Br)cc23)CC1,10.2% and 5.07%,2.41% and 0.87%,12% and 2.56%,5.59% and 6.13%,31.5% and 25.9%,6.63% and 3.74%,36.1% and 27.2%,1.98% and 1.28%,15.6% and 15.7%,3.72% and 2.36%,5.88% and 4.76%,3.23% and 2.76%,12.3% and 11.1%,-1.13% and 0.82%,-1.76% and 1.46%,0.73% and 0.68%,5.31% and 2.46%,3.5% and 1.61%,5.98% and 3.76%,2.41% and 2.49%
